Screens (PubChem BioAssay)
JMJD2E inh – blocks human JMJD2E demethylase activity; B2RXH2; actives 1.6% (n = 230,000); Potency, µM (titrated, usually from 57.1 µM), inactives show at the top dose activity change, negative = inhibition, usual class: inhibitors; JMJD2E catalytic domain, FDH-coupled NADH fluorescence (FDH is formaldehyde dehydrogenase);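 note: 0% = wells with enzyme and -100% = buffer wells without enzyme; nearly all actives have a fitted effect of over 50% in size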
Target sequence (B2RXH2 1-337 limits assumed): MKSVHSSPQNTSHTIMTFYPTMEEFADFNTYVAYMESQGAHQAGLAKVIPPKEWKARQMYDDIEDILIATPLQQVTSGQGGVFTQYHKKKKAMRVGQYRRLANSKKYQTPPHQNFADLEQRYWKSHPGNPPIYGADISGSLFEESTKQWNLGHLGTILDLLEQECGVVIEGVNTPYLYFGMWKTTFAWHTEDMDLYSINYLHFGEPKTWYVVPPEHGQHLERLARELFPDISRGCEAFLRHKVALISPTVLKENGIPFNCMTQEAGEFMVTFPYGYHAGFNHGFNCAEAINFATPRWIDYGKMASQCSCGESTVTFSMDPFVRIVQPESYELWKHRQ
Tau fibril FP – tau fibrillization inhibition (FP); Potency, µM (top dose mostly 57.7 µM), without a hit: at the highest dose activity, negative = inhibition, hits mostly inhibitors; P10636; K18 P301L tau heparin fibrillization, Alexa594 FP, 6 h; actives 0.39% (n = 280,000); note: nearly all actives have a fitted effect of over 55% in size
Target sequence (P10636 561-689 P618L limits assumed): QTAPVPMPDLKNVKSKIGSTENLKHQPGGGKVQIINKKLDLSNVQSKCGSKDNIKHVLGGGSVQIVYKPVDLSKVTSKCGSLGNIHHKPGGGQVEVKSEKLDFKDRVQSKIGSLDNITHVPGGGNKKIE
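Human K18 P301L fragment (15 uM unlabeled plus 0.24 uM Alexa 594-labeled) in 100 mM sodium acetate pH 7 with compound, aggregation induced by 20 uM heparin for 6 hr at 37 C. ThT (30 uM) added for 1 hr, then Alexa 594 FP read.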
TR SRC2 fluor cs – Texas Red fluorescence interference in TRb-SRC2 counter-screen | TRb/SRC2 Texas Red total fluorescence interference | Potency, µM (titrated, usually from 106 µM), inactives show at the highest dose fluorescence change, negative = quenching | actives 0.29% (n = 280,000) | AID 1479; active = well fitted curve in either direction with a large enough effect; inconclusive = small, poorly fitted or top-dose-only effect
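Human TRb ligand-binding domain at 0.6 uM with 20 nM Texas Red SRC2 peptide in Tris buffer containing 1 uM T3 and 5% DMSO, incubated with compound 5 h at ambient temperature. Total fluorescence (555/632 nm) calculated as parallel + 2 × perpendicular.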
Tau ThT inhib – blocks human tau fibril formation measured by thioflavin T; recombinant tau K18 P301L, heparin-induced fibrillization, ThT fluorescence; Potency, µM (top dose mostly 57.4 µM), for inactives: at the highest dose activity, negative = inhibition, most hits filed as inhibitors; actives 2.1% (n = 270,000); P10636; note: nearly all actives have a fitted effect of over 55% in size
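In this qHTS, human K18 P301L tau is incubated with compound and heparin for 6 hr at 37 C, and Thioflavin T fluorescence then reports fibril load.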
TRb-SRC2 inh – inhibitors of human thyroid hormone receptor beta-SRC2 interaction; P10828; TRbeta-SRC2 peptide binding, fluorescence polarization; receptor liganded with 1 µM T3; Potency, µM (series often up to 106 µM), inactives show at the highest dose activity change, negative = inhibition, hits mostly inhibitors; actives 0.065% (n = 280,000); AID 1469;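 note: plate controls were bound peptide for no effect and peptide without receptor for full effect; nearly all actives have a fitted effect of over 50% in size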
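Read-out is fluorescence polarization (555 nm excitation, 632 nm emission) of a Texas Red SRC2 coactivator peptide; loss of signal reflects blocked binding to human TRb ligand-binding domain in the presence of 1 uM T3.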
Tau fluor counter – counter-screen for tau fibril formation inhibitors. tau K18 P301L (four-repeat tau fragment) Alexa594 fluorescence, heparin fibrillization. Potency, µM (titrated, usually from 57.7 µM), for the others: at the highest dose activity change, negative = decrease. actives 0.93% (n = 280,000). AID 1463; note: nearly all actives have a fitted effect of over 55% in size
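Human K18 P301L tau (15 uM unlabeled plus 0.24 uM Alexa 594-labeled, final) in 100 mM sodium acetate pH 7 was mixed with compound and 20 uM heparin and incubated 6 hr at 37 C.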
Starred values were filed as active, the others as inactive; ? = inconclusive; nt = no result given; ! = not active in a repeat; [ ] = another dose, or the depositor's remark. Only some compounds are listed: those with a hit (about 3.5% of all), similar ones and a draw of the others. Unless noted, calls come from the whole dose curve; as a rule, active = well fitted curve in the direction sought with a large enough effect; inconclusive = small, poorly fitted or top-dose-only effect, or another doubt; inactive = no such curve, though single readings can be large; an effect the other way counts as inactive or inconclusive. Unless noted, % is set by controls: 0 for no effect and ±100 for the full control effect; potency is the fitted concentration of half-maximal effect.

SMILES | JMJD2E inh | Tau fibril FP | TR SRC2 fluor cs | Tau ThT inhib | TRb-SRC2 inh | Tau fluor counter
O=C(COC(=O)c1cc([N+](=O)[O-])ccc1NCc1ccccc1)NC1CCCc2ccccc21 (stereo unspecified) | -1% | 2% | 0% | -17% | -5% | -23%
COc1ccc(C(=O)N/N=C/c2ccc(OC)c(CN3CCCc4ccccc43)c2)cc1 | 2% | 3% | -3% | -6% | 6% | -13%
Cc1ccc(-c2csc(N)n2)s1 | 1% | ? | 14% | 32µM* | 7% | -29%
S=c1[nH]nc(-c2cc(-c3ccccc3)n[nH]2)n1/N=C/C(Br)=C/c1ccccc1 | -29% | ? | -2% | 18µM* | -9% | ?
CN(C)c1ccc(/C=C(/C(=O)c2ccc(Cl)cc2Cl)n2cncn2)cc1 | -2% | -1% | 31623µM*[quencher] | ? | -9% | -22%
O=C1C=C(NCc2ccccc2)c2ccccc2C1=O | ? | ? | 0%[53 µM] | 14µM* | ? | -25%
O=C(O)/C=C/C(=O)Nc1ccc(OC(F)(F)F)cc1 | -1% | 2% | -6% | -6% | -4% | -7%
COc1cc(-c2ccc(N=Nc3ccc4c(S(=O)(=O)O)cc(S(=O)(=O)O)c(N)c4c3O)c(OC)c2)ccc1N=Nc1ccc2c(S(=O)(=O)O)cc(S(=O)(=O)O)c(N)c2c1O | 3.5µM* | 2.8µM* | 16µM*[fluorescent] | 1.6µM* | 25µM* | 1µM*[quencher]
COc1ccccc1N1CCN(/N=C/C=C/c2ccccc2[N+](=O)[O-])CC1 | -5% | 12% | 0% | 14µM* | -6% | ?
CCOC(=O)c1sc(N(Cc2ccccc2)C(=O)COC(=O)c2ccc(O)cc2)nc1C | -26% | 14µM* | 1% | -3% | -1% | ?
Cc1ccc(C(=O)/C=C/c2cn(CC(O)CN3CCCCCC3)c3ccccc23)cc1 (stereo unspecified) | nt | -21% | -4% | 13µM* | 5% | ?
CC(=O)Nc1cccc(C(=O)OC(C(=O)c2ccc(C)c(C)c2)c2ccccc2)c1 (stereo unspecified) | 1% | 16µM* | -2% | 5% | -3% | ?
OC1(c2cccnc2)CCN(Cc2nnnn2Cc2ccccc2)CC1 | 2% | -9% | -3% | -7% | 7% | -7%
Oc1cc(O)cc(/C=C/c2ccc(O)c(O)c2)c1 | ? | 8% | 50µM*![quencher] | 7.1µM* | ? | 11µM*[quencher]
O=C(NC1CCN(C(=O)c2cccs2)CC1)c1ccccc1 | 7% | 0% | -3% | -4% | -3% | -4%
Nc1ccc(C(=O)Nc2nc3ccccc3s2)cc1 | ? | 2% | -6% | -8% | -10% | -29%
COc1ccc(CNC(=O)c2cc(-c3cccs3)nc3ccccc23)c(OC)c1 | nt | -15% | 0.022µM*[quencher] | ? | -10% | ?
CC(C)(C)NC(=O)/C=N/O | 2% | -2% | -2% | 3% | 6% | 1%
Nc1ccc2c(c1)OC1(CCCC1)O2 | -16% | -17% | -1% | 13µM* | 1% | ?
CCOC(=O)/C(=N/Nc1ccccc1)c1csc(Nc2ccccc2)n1 | -10% | ? | -2% | ? | 1% | 7.1µM*[quencher]
CC(C)(C)OC(=O)N1CCC[C@H]1C(=O)NCc1ccc(Cl)cc1Cl | 1% | 5% | 0% | -4% | -2% | -4%
CCC(C)NC(=O)COC(=O)c1csc2c1CCCC2 (stereo unspecified) | -1% | 6% | 0.0004µM*[quencher] | 2% | ? | -3%
COc1ccc(-c2[nH]c(-c3cccc(OC)c3)nc2SCC(=O)Nc2ccc3c(c2)OCO3)cc1 | nt | 7% | -4% | ? | -1% | 6.3µM*[quencher]
COc1ccc(CNC(=O)c2c(O)c3cccc4c3n(c2=O)CCC4)cc1 | 0.79µM* | -22% | 2% | -13% | 2% | ?
CCOC(=O)c1oc2c(C)c(O)ccc2c(=O)c1-c1nncn1-c1ccccc1 | -7% | -6% | -5% | -7% | 0% | -5%
O=C(c1ccccc1)c1cncc(Br)c1 | 2% | 1% | -5% | -9% | 0% | 0%
O=C(CSc1ccc2c(c1)OCCO2)Nc1cccnc1Cl | 1% | -16% | 2% | 1% | 4% | -5%
